According to PubChem BioAssay AID540333 (Southern Research Specialized Biocontainment Screening …, 2011):
Out of some 10,000 compounds screened, about 320 (3.2%) were called active. The list comes from a sample in which actives are over-represented; it also holds similar structures and randomly drawn compounds. Values without a mark were called inactive. Rule as the data show it: active = CPE inhibition mostly above about 9.1% (no sharp cut-off); inactive = mostly below about 7.2%.

assay: antivirals protecting cells from dengue CPE – CPE readout, HTS (AID 540333); settings: Dengue virus CPE inhibition in host cells, at 20 µM; active compounds read high

Row | Structure (SMILES) | CPE inhibition
1 | COc1ccc(CCC(=O)OCC(=O)Nc2ccc(C)c(S(=O)(=O)N(C)C)c2)cc1 | 0.745%
2 | O=C(CCCC(=O)N1CCN(c2ccc([N+](=O)[O-])cc2)CC1)c1ccccc1 | 0.355%
3 | Cc1ccc(NS(=O)(=O)c2ccc3c(c2)C(=O)c2ccccc2C3=O)c(C)c1 | 4.82%
4 | Cc1ccc(NC(=O)C(OC(=O)c2ccc(F)cc2)c2ccccc2)cc1Cl (stereo unspecified) | 1.61%
5 | COc1ccc(CN(C)C2c3ccccc3-c3ccccc32)cc1 | 1.16%
6 | CCOC(=O)CN1C(=O)S/C(=C/c2ccc3c(c2)n(C)c(=O)n3C)C1=O | 0.01%
7 | COc1cc(C)c(S(=O)(=O)N2CCN=C2c2ccccc2)cc1C | inactive
8 | N#Cc1c(-c2ccccc2)nc(SCC(=O)Nc2ccccc2)[nH]c1=O | inactive
9 | CN(C(=O)CSc1nc(N)c2c3c(sc2n1)CSC(C)(C)C3)c1ccccc1 | 9.8%
10 | Cc1ccc(-c2cc(C(F)(F)F)c(C#N)c(=O)[nH]2)cc1 | 0.3%
11 | COc1cccc(C(C)NC(=O)c2c(F)cccc2Cl)c1 (stereo unspecified) | 0.965%
12 | CC1CCC(=NNc2ccc(C(F)(F)F)cc2[N+](=O)[O-])CC1 (stereo unspecified) | 0.085%
13 | CCOC(=O)N(NC(=O)C(O)(c1ccccc1)c1ccccc1)c1ccccc1 | 2.6%
14 | CN(C)c1ccc(C(CNS(=O)(=O)c2ccc(F)cc2)c2c[nH]c3ccccc23)cc1 (stereo unspecified) | 36.1% (active)
15 | O=C1c2cccc(OCC(=O)N3CCCc4ccccc43)c2CCN1Cc1ccccc1 | inactive
16 | CCOC(=O)N1CCN(C(=O)COc2cccc3c2CCN(Cc2ccc(F)cc2)C3=O)CC1 | 0.16%
17 | N#Cc1ccsc1NC(=O)CN(Cc1ccccc1)Cc1ccccc1 | 9.87% (active)
18 | Cc1cc(C)cc(-n2c(SCC(=O)Nc3cccc(S(=O)(=O)NC4=NCCCCC4)c3)nc3ccccc3c2=O)c1 | 0.54%
19 | CC1(C(=O)NC(=S)N(Cc2ccccc2)c2ccccn2)CC1(Cl)Cl (stereo unspecified) | 0.075%
20 | CCOC(=O)CN1C(=O)N[C@@H](c2ccccc2)[C@@H](C(=O)OC)[C@H]1C | 0.065%
21 | Cc1ccc(NC(=O)c2cnccn2)cc1S(=O)(=O)N(C)C | 1.06%

Row | Structure (SMILES) | CPE inhibition
22 | Cc1cccc(Oc2nc3ccccn3c(=O)c2/C=C(\C#N)C(=O)NC2CCS(=O)(=O)C2)c1 (stereo unspecified) | 1.43%
23 | Cc1ccc(NC(=O)C(OC(=O)c2ccc(NC(N)=O)cc2)c2ccccc2)cc1Cl (stereo unspecified) | 15.2% (active)
24 | O=C(COC(=O)c1cccc(NS(=O)(=O)c2ccc(F)c(F)c2)c1)NC(=O)NC1CCCCC1 | 3.8%
25 | CCn1c(SCC(=O)N/N=C/c2c[nH]c3ccccc23)nnc1-c1ccc(C(C)(C)C)cc1 | 14.2% (active)
26 | COc1ccc2c(c1)-c1nc(/N=C/c3ccc(O)c(OC)c3)sc1CC2 | 1.8%
27 | CCn1cc(Cl)c(C(=O)N2N=C(c3ccc4ccccc4c3)CC2c2ccccc2O)n1 (stereo unspecified) | 10% (active)
28 | NC(=O)CC(NC(=O)Cc1cccc2ccccc12)c1ccc(NCc2ccccc2)c([N+](=O)[O-])c1 (stereo unspecified) | 2.03%
29 | Cc1nn(C)c(C(=O)NCc2ccc(Cl)cc2)c1Cl | 0.24%
30 | O=C1NC(c2ccc(-c3ccccc3[N+](=O)[O-])o2)C(C(=O)c2ccc(F)cc2)C(O)(C(F)(F)F)N1 (stereo unspecified) | 23.4% (active)
31 | CCOC(=O)c1c(C)[nH]c(C)c1C(=O)COC(=O)/C=C/c1ccc(OC(F)F)cc1 | 10.1% (active)
32 | O=C(C[n+]1cccc(CNC(=O)c2ccc(OC(F)F)cc2)c1)Nc1cccc(C(F)(F)F)c1 | 0.165%
33 | O=C(/C=C/c1ccc(Br)cc1)NC(=S)Nc1ccc(S(=O)(=O)Nc2nccs2)cc1 | inactive
34 | CCOC(=O)c1cccc(C2=CC(=O)C[C@H](c3ccc(OC)cc3)C2)c1 | 11.8% (active)
35 | O=C(NNS(=O)(=O)c1ccc(Cl)cc1)c1ccc(S(=O)(=O)N2CCCCC2)cc1 | inactive
36 | O=C(Cc1c[nH]c2ccccc12)NNC(=O)c1ccccc1 | 0.335%
37 | COc1ccc(C2CC(c3ccccc3)=NN2C(=O)COC(=O)C2CC2)cc1 (stereo unspecified) | 1.49%
38 | Cc1ccc([N+](=O)[O-])cc1S(=O)(=O)NCCc1c(C)[nH]c2ccccc12 | 1.95%
39 | Cn1cnc(C(=O)N2CCN(C(=O)OC(C)(C)C)CC2)c1C(=O)N1CCN(C(=O)OC(C)(C)C)CC1 | 1.25%
40 | CC(Sc1nnc(-c2ccccc2)c(-c2ccccc2)n1)C(=O)Nc1ncc(Cl)cc1Cl (stereo unspecified) | 0.725%
41 | CC1(C)C(C=C(Cl)Cl)C1C(=O)N(Cc1ccccc1Cl)C1CCS(=O)(=O)C1 (stereo unspecified) | 29.9% (active)
